{"source": "PubChem BioAssay (NCI)", "note": "Compounds without any hit were thinned out: in the full panel of roughly 83,000, 20% have a hit.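 Plates (96-well) were seeded with cells, treated with compound at one concentration, and incubated for 48 hours before percent growth was determined.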 A number with no mark means an inactive call. Activity calls are given as the source filed them. Rule for the calls: active = growth percent below 10; inactive = the rest.", "data": [{"test_system": "MDA-MB-468 breast", "experiment": "NCI-60 one-dose screen, 48 h (100 = growth as untreated, 0 = no growth, -100 = all killed)", "settings": "10 µM unless noted", "values": [{"smiles": "COc1cc([C@@H]2c3cc4c(c(O)c3C[C@H]3COC(=O)[C@@H]32)OCO4)cc(OC)c1OC", "growth": "5.12% (active)"}, {"smiles": "C/C(=N/OC(=O)N(C)C)c1ccc(Cl)c(Cl)c1", "growth": "120%"}, {"smiles": "C[C@]12CC[C@@H]3C4=C(CC[C@H]3[C@@H]1CC[C@@H]2O)CC(=O)CC4", "growth": "101%"}, {"smiles": "S=P(SP(=S)(c1ccccc1)c1ccccc1)(c1ccccc1)c1ccccc1", "growth": "101%"}, {"smiles": "CN1C(=O)N[C@H]2[C@@H]3NC(=O)c4ccc(Br)n4[C@@H]3C[C@]21O", "growth": "-50.6% (active)"}, {"smiles": "Cc1cc[c-]cc1.Fc1c[c-]c(-c2ccccn2)c(F)c1.N#CCC[PH+](CCC#N)c1ccccc1.[Pt+2]", "growth": "37%"}, {"smiles": "CC[C@@H]1[C@@H](C)O[C@@](O)([C@@H](C)[C@H](O)[C@H](C)[C@H]2OC(=O)/C=C/C=C/[C@H](C)[C@@H]([C@@H](C)[C@@H](O)[C@H](C)[C@@]3(O)C[C@@H](O[C@H]4C[C@@H](O)[C@H](O)C(C)O4)[C@H](CC)[C@@H](C)O3)OC(=O)/C=C/C=C/[C@@H]2C)C[C@H]1O[C@@H]1C[C@@H](O)[C@H](O)C(C)O1", "note": "(some centres undefined)", "growth": "-83.6% (active)"}, {"smiles": "CC1=C2C(=C[C@@](C)(C=O)[C@@H]2O)C(=O)[C@](C)(O)C12CC2", "growth": "-66.7% (active)"}, {"smiles": "CC(=O)O[C@@H]1[C@@H]2O[C@H]2[C@@](C)(O)C(=O)[C@@H](C)C/C=C/[C@H]2[C@@H]3O[C@]3(C)[C@@H](C)C3[C@H](Cc4ccccc4)NC(=O)[C@@]312", "note": "(some centres undefined)", "growth": "56.8%"}, {"smiles": "O[C@H](CN1CC1)[C@@H](O)CN1CC1", "growth": "9.35% (active)"}, {"smiles": "COC(=O)[C@@]1(C)CC[C@]2(C)CC[C@]3(C)C4=CC(=O)c5c(cc(O)c(O)c5C)[C@]4(C)CC[C@@]3(C)[C@@H]2C1", "growth": "30.1%"}, {"smiles": "Cc1ccc(N2CCN(CCC#N)CC2)cc1", "growth": "105%"}, {"smiles": "CC[C@H](C)[C@H](NC(=O)C12C3C4C1C1C2C3C41NC)C(=O)N(C)[C@H](C[C@@H](OC(C)=O)c1nc(C(=O)N[C@@H](Cc2ccccc2)C[C@H](C)C(=O)OC)cs1)C(C)C", "note": "(some centres undefined)", "growth": "1.25% (active)"}, {"smiles": "CCOC(=O)[C@@H](C)C[C@H](Cc1ccccc1)NC(=O)c1csc([C@@H](C[C@H](C(C)C)N(C)C(=O)[C@H](CCC(C)C)NC(=O)[C@H]2CCCCN2C)OC(C)=O)n1", "growth": "5.73% (active)"}, {"smiles": "COc1cc2c(O[C@@H]3OC[C@H](OC(C)=O)[C@H](OC(C)=O)[C@H]3O)c3c(c(-c4ccc5c(c4)OCO5)c2cc1OC)C(=O)OC3", "growth": "55.4%"}, {"smiles": "CCCCCCCCCCCCCCCCCC1OC[C@@H](COC(=O)O[C@@H](C(=O)O[C@H]2C[C@@]3(O)[C@@H](OC(=O)c4ccccc4)[C@@H]4[C@]5(OC(C)=O)CO[C@@H]5C[C@H](O)[C@@]4(C)C(=O)[C@H](OC(C)=O)C(=C2C)C3(C)C)[C@@H](NC(=O)c2ccccc2)c2ccccc2)O1", "note": "(some centres undefined)", "growth": "21%"}, {"smiles": "O=S(=O)(c1ccc(Cl)cc1)C(Cl)(Cl)Cl", "growth": "-20.4% (active)"}, {"smiles": "C=CC(=O)NC(O)C(Cl)(Cl)Cl", "note": "(centres undefined)", "growth": "121%"}, {"smiles": "FC(F)=C(F)c1ccccc1", "growth": "105%"}, {"smiles": "CC(=O)Oc1ccc(Cl)cc1", "growth": "93.6%"}, {"smiles": "COc1ccc(CN)cc1OC", "growth": "114%"}, {"smiles": "CCOP(=O)(NC[C@H]1O[C@](O)(CO)[C@@H](O)[C@@H]1O)OCC", "growth": "107%"}, {"smiles": "c1ccc2c(c1)sc1ccccc12", "growth": "97.2%"}, {"smiles": "O=C1CCCCC1CN1CCCCC1", "note": "(centres undefined)", "growth": "112%"}, {"smiles": "C/C(=C(\\c1ccc(OCCN2CCOCC2)cc1)c1ccc(OC(=O)Cc2ccccc2)cc1)c1ccc(Cl)cc1", "growth": "78.8%"}, {"smiles": "CC1(CF)NC(=O)NC1=O", "note": "(centres undefined)", "growth": "113%"}, {"smiles": "N#CCCc1ccccc1", "growth": "101%"}, {"smiles": "O=C(CBr)Nc1ccccc1", "growth": "108%"}, {"smiles": "N#Cc1c(-n2c(Br)c(Br)c3cc(Br)ccc32)[nH]c2c(Br)cc(Br)cc12", "growth": "-16.3% (active)"}, {"smiles": "C/C1=C/C(=O)O[C@@H]2C[C@@H](CC[C@H](C)/C=C\\C=C\\CC1)O[C@@](OCCc1ccccc1)([C@@H]1CSC(=O)N1)C2", "growth": "12.2%"}, {"smiles": "COC(=O)[C@]12CCC(C)(C)C[C@H]1[C@H]1C(=O)C[C@@H]3[C@@]4(C)C[C@@]5(CC(C)(C)[C@@H]4CC[C@@]3(C)[C@]1(C)CC2)OO[C@@](C)(C(F)(F)F)O5", "growth": "84.5%"}, {"smiles": "COC(=O)CCP(CCC(=O)OC)c1ccccc1", "growth": "105%"}, {"smiles": "N#CC1(c2ccccc2)CCN(Cc2ccccc2)CC1", "growth": "90.2%"}, {"smiles": "N#C[S-].[Au+].c1ccc(CN2[CH-]N(Cc3ccccc3)C(c3ccccc3)=C2c2ccccc2)cc1", "growth": "-3.8% (active)"}, {"smiles": "CC/C(=C/c1ccc(OC)cc1OC)[N+](=O)[O-]", "growth": "-6.94% (active)"}, {"smiles": "CCCCCCCCCCCCNC(c1ccccc1)C(O)c1ccccc1", "note": "(centres undefined)", "growth": "48.5%"}, {"smiles": "COC(=O)[C@@H](C)C[C@H](Cc1ccccc1)NC(=O)c1cccc([C@@H](C[C@H](C(C)C)N(C)C(=O)[C@@H](NC(=O)[C@H]2CCCCN2C)C(C)C)OC(C)=O)n1", "growth": "10.1%"}, {"smiles": "CC[C@H](C)[C@H](NC(=O)c1nccn1C)C(=O)N(C)[C@H](C[C@@H](OC(C)=O)c1nc(C(=O)N[C@@H](Cc2ccccc2)C[C@H](C)C(=O)OC)cs1)C(C)C", "growth": "25.7%"}, {"smiles": "O=C(O)c1nn(Cc2ccc(Cl)cc2)c2ccccc12", "growth": "105%"}]}]}
